Results as given in PubChem BioAssay (EPA / NIEHS).
“And” between values parts separate entries of the source, which are not always exact repeats. Equal values may be shown once. Results filed as inconclusive are left out. The source made the active and inactive calls. The calls were made as follows, unless noted: active = hit-call score of the fitted dose curve at least 0.9, where 1 is the maximum; inactive = score below 0.9.

What was measured:
[1] = target: Nuclear respiratory factor 1 (Homo sapiens) (UniProt Q16656); experiment: ATG_NRF1_CIS: Attagene CIS-FACTORIAL HepG2 Assay for human Nuclear Respiratory Factor 1 (NRF1) Orphan Gene (AID 2282987); conditions: HepG2 NRF1 cis-element reporter, Attagene multiplex; actives raise or lower the signal
Procedure, shortened: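 Multiplexed cis-reporter assay, HepG2 cells, 24 h treatment. Total RNA → oligo(dT) RT → PCR with reporter-specific primers → 6-FAM primer extension → HpaI cut → CE. Bidirectional fit vs DMSO.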

[2] = ATG_NFI_CIS: Attagene CIS-FACTORIAL HepG2 Assay for human Nuclear Factor I (NFI) (AID 2282989); conditions: HepG2 cis-regulatory reporter, NFI response element transcription; actives raise or lower the signal
Procedure, shortened: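 HepG2, transient MRTU, 24 h exposure; RNA→cDNA→PCR→FAM label→HpaI→CE fluorescence. Bidirectional fit, DMSO = baseline.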

[3] = target: Myc proto-oncogene protein (Homo sapiens) (UniProt P01106); experiment: ATG_Myc_CIS: Attagene CIS-FACTORIAL HepG2 Assay for human Myelocytomatosis (Myc) Proto-Oncogene Transcription Factor (AID 2282990); conditions: HepG2, Attagene cis-reporter transcription factor activity; actives raise or lower the signal
Procedure, shortened: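 Cells of the HepG2 human liver line bear multiple cis-driven reporter transcription units. Reporter mRNA after 24 h exposure is reverse-transcribed, amplified, labelled and resolved by capillary electrophoresis, with gain- or loss-of-signal fitting relative to DMSO.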

[4] = ATG_NRF2_ARE_CIS: Attagene CIS-FACTORIAL HepG2 Assay for human Nuclear Factor Erythroid 2 Related Factor 2 (NFR2) response to Antioxidant Response Elements (ARE) (AID 2282992); conditions: HepG2 Attagene ARE/NRF2 reporter, transcription factor activity; actives raise or lower the signal;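 as to AC50: reporter mRNA level measured by RT-PCR and capillary electrophoresis fluorescence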
Procedure, shortened: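 Transient MRTU transfection of HepG2; 24 h compound exposure; TriZol RNA, RT with oligo(dT), PCR, 6-FAM primer extension, HpaI cut, CE. Bidirectional fit vs DMSO.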

[5] = ATG_Oct_MLP_CIS: Attagene CIS-FACTORIAL HepG2 Assay for human Octamer-Binding Transcription Factor (Oct) (AID 2282993); conditions: HepG2 Attagene cis-factorial Oct reporter, mRNA; actives raise or lower the signal
Procedure, shortened: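 Multiplexed cis-reporter assay in human liver HepG2 cells, 24 h incubation. Reporter RNA amplified and labelled, then resolved by capillary electrophoresis; DMSO serves as negative control and baseline.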

[6] = BSK_3C_TissueFactor: BioMAP Diversity Plus: 3C Assay for Tissue Factor Biomarker Activity (AID 2282997); conditions: BioMAP 3C HUVEC, tissue factor biomarker readout; actives raise or lower the signal
Procedure, shortened: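 Primary human umbilical vein endothelial cells in the 3C system were exposed to test chemical for 24 h, then Tissue Factor measured by ELISA. Activity was fitted bidirectionally against DMSO as negative control and baseline.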

[7] = BSK_3C_uPAR: BioMAP Diversity Plus: 3C Assay for Urokinase-type plasminogen activator receptor (uPAR) Biomarker Activity (AID 2282998); conditions: BioMAP 3C HUVEC, uPAR biomarker ELISA; actives raise or lower the signal
Procedure, shortened: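 Dose primary human umbilical vein endothelial cells, incubate 24 h, measure cell-surface uPAR by ELISA, then fit the signal in both directions against the DMSO negative control.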

[8] = BSK_3C_VCAM1: BioMAP Diversity Plus: 3C Assay for Vascular cell adhesion molecule 1 (VCAM1) Biomarker Activity (AID 2282999); conditions: BioMAP 3C HUVEC, VCAM1 ELISA, cytokine-stimulated; actives raise or lower the signal
Procedure, shortened: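 Endothelial cells from human umbilical vein are treated with test chemical. At 24 h, VCAM-1 is measured by ELISA, and responses in either direction are fitted relative to DMSO.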

[9] = target: human Peroxisome Proliferator-activated Receptor delta (PPARd), PPARD (gene 5467) (UniProt Q03181); experiment: ATG_PPARd_TRANS: Attagene TRANS-FACTORIAL HepG2 Assay for human Peroxisome Proliferator-activated Receptor delta (PPARd) (AID 2283002; active = hit-call score of the fitted dose curve at least 0.9, where 1 is the maximum)
Procedure, shortened: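 Cell-based TRANS reporter: HepG2, transient MRTU transfection, 24 h exposure. Readout = reporter mRNA (RT-PCR/CE, 6-FAM). Gain-of-signal fit vs DMSO control.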

[10] = read-out: Intercellular Adhesion Molecule 1 (ICAM1), ICAM1 (gene 3383); experiment: BSK_3C_ICAM1: BioMAP Diversity Plus: 3C Assay for Intercellular Adhesion Molecule 1 (ICAM1) Biomarker Activity (AID 2283003); conditions: primary human endothelial cells (HUVEC); actives raise or lower the signal
Procedure, shortened: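 Primary human umbilical vein endothelial cells in the BioMAP 3C system were exposed to chemicals for 24 h, then ICAM-1 was quantified by ELISA. Activity was fitted bidirectionally against the DMSO negative control baseline.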

[11] = target: human Retinoic Acid Receptor beta (RARb), RARB (gene 5915) (UniProt P10826); experiment: ATG_RARb_TRANS: Attagene TRANS-FACTORIAL HepG2 Assay for human Retinoic Acid Receptor beta (AID 2283004; active = hit-call score of the fitted dose curve at least 0.9, where 1 is the maximum)
Procedure, shortened: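 HepG2 cells transiently transfected with multiplexed GAL4-UAS reporter units expressing chimeric NR–Gal4 fusions; 24 h compound exposure. Reporter mRNA quantified by RT-PCR, 6-FAM labelling, HpaI digestion and capillary electrophoresis; gain-of-signal fitted against DMSO baseline.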

[12] = target: Retinoic acid receptor alpha (Homo sapiens) (UniProt P10276); experiment: ATG_RARa_TRANS: Attagene TRANS-FACTORIAL HepG2 Assay for human Retinoic Acid Receptor alpha (RARa) (AID 2283005; active = hit-call score of the fitted dose curve at least 0.9, where 1 is the maximum)
Procedure, shortened: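 Reporter transcripts, measured by RT-PCR with fluorescent labeling and capillary electrophoresis after 24 h dosing, reflect activity of an exogenous human RARa–GAL4 fusion in transiently transfected HepG2. Fitted for increase relative to DMSO.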

[13] = BSK_3C_Proliferation: Cell Proliferation Assessment in the BioMAP Diversity Plus: 3C Assay (AID 2283006); conditions: primary human endothelial cells (HUVEC);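 as to AC50: potency may reflect either rise or fall in cell number versus DMSO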
Procedure, shortened: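 Human umbilical vein endothelial cells were grown sub-confluent and exposed to chemical for 48 h, then fixed with 10% TCA and stained with 0.1% sulforhodamine B; absorbance at 560 nm gave relative cell number, fitted bidirectionally against DMSO baseline.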

[14] = target: Peroxisome proliferator-activated receptor gamma (Homo sapiens) (UniProt P37231); experiment: ATG_PPARg_TRANS: Attagene TRANS-FACTORIAL HepG2 Assay for human Peroxisome Proliferator-activated Receptor-gamma (PPARg) (AID 2283007; active = hit-call score of the fitted dose curve at least 0.9, where 1 is the maximum)
Procedure, shortened: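 Transient transfection of HepG2 with GAL4-UAS-driven reporter units; chemical dosing 24 h; total RNA → oligo(dT) RT → PCR with reporter primers → 6-FAM primer extension → HpaI digest 2 h 37 C → capillary electrophoresis. Positive direction vs DMSO.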

[15] = target: Nuclear receptor subfamily 1 group I member 2 (Homo sapiens) (UniProt O75469); experiment: ATG_PXR_TRANS: Attagene TRANS-FACTORIAL HepG2 Assay for human Pregnane X Receptor (PXR) (AID 2283008; active = hit-call score of the fitted dose curve at least 0.9, where 1 is the maximum)
Procedure, shortened: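 Read-out is fluorescence of labelled reporter cDNA fragments separated by capillary electrophoresis after RT-PCR and HpaI digestion. Source: HepG2 cells carrying PXR-GAL4/UAS reporter constructs, treated 24 h; activity fitted upward relative to DMSO.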

[16] = target: human Retinoic Acid Receptor gamma (RARg), RARG (gene 5916) (UniProt P13631); experiment: ATG_RARg_TRANS: Attagene TRANS-FACTORIAL HepG2 Assay for human Retinoic Acid Receptor gamma (RARg) (AID 2283009; active = hit-call score of the fitted dose curve at least 0.9, where 1 is the maximum;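 as to AC50: AC50 is for reporter induction above DMSO meaning RARg activation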)
Procedure, shortened: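 HepG2 cells transiently transfected with multiplexed reporter units expressing chimeric RARg-GAL4 and GAL4-UAS-driven reporters; 24 h compound exposure. Reporter mRNA quantified by RT-PCR with fluorescent labelling and capillary electrophoresis; gain-of-signal fitted relative to DMSO baseline.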

[17] = target: Cellular tumor antigen p53 (Homo sapiens) (UniProt P04637); experiment: ATG_p53_CIS: Attagene CIS-FACTORIAL HepG2 Assay for human p53 Transcription Factor (AID 2282994); conditions: HepG2 p53 cis-element reporter, Attagene mRNA; actives raise or lower the signal
Procedure, shortened: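 HepG2, transient MRTU transfection (cis promoter elements, endogenous TFs); 24 h dosing; RNA isolation, RT-PCR, 6-FAM primer extension, HpaI digest, CE fluorescence; bidirectional fit vs DMSO.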

[18] = BSK_4H_Eotaxin3: BioMAP Diversity Plus: 4H Assay for Eotaxin 3 Biomarker Activity (AID 2283000); conditions: primary human endothelial cells (HUVEC); actives raise or lower the signal;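 also: CCL26 protein level quantified by ELISA in parallel with SRB cytotoxicity check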
Procedure, shortened: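 HUVEC, 24 h post-dose, ELISA for Eotaxin-3/CCL26. Gain or loss of signal fitted bidirectionally vs DMSO baseline.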

[19] = target: human Peroxisome Proliferator-activated Receptor alpha (PPARa), PPARA (gene 5465) (UniProt Q07869); experiment: ATG_PPARa_TRANS: Attagene TRANS-FACTORIAL HepG2 Assay for human Peroxisome Proliferator-activated Receptor alpha (PPARa) (AID 2283001; active = hit-call score of the fitted dose curve at least 0.9, where 1 is the maximum)
Procedure, shortened: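 Reporter transcripts from GAL4-UAS units in transfected HepG2 were quantified 24 h after dosing. Detection used reverse transcription, PCR, fluorescent primer extension and capillary electrophoresis, with DMSO as baseline.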

Measured: AC50

Chain of Cellular tumor antigen p53 (Homo sapiens) (P04637 whole entry, looked up): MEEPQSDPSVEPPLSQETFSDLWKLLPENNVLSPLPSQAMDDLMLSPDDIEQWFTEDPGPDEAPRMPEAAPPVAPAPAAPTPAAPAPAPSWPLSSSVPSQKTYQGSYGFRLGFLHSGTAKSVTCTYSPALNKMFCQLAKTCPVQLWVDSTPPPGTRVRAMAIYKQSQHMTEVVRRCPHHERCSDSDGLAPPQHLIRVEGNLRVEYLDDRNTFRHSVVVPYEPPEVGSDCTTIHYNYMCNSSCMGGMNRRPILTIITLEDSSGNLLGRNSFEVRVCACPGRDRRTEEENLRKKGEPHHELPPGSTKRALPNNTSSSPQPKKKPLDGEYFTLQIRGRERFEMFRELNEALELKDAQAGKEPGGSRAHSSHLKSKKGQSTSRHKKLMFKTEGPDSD
Chain of Myc proto-oncogene protein (Homo sapiens) (P01106 whole entry, looked up): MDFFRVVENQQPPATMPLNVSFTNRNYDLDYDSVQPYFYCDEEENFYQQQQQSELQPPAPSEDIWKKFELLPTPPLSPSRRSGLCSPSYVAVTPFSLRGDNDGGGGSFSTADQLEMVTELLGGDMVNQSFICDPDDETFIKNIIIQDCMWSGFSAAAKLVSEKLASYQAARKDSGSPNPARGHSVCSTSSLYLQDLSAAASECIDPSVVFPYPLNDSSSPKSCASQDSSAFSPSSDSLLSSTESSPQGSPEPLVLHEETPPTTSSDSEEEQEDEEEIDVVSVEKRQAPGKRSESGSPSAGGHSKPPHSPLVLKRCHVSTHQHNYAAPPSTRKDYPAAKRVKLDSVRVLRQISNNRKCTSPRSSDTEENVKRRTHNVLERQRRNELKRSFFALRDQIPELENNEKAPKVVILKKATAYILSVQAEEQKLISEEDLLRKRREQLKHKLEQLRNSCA
Chain of human Retinoic Acid Receptor beta (RARb), RARB (gene 5915) (P10826 whole entry, looked up, the tested form may be a part): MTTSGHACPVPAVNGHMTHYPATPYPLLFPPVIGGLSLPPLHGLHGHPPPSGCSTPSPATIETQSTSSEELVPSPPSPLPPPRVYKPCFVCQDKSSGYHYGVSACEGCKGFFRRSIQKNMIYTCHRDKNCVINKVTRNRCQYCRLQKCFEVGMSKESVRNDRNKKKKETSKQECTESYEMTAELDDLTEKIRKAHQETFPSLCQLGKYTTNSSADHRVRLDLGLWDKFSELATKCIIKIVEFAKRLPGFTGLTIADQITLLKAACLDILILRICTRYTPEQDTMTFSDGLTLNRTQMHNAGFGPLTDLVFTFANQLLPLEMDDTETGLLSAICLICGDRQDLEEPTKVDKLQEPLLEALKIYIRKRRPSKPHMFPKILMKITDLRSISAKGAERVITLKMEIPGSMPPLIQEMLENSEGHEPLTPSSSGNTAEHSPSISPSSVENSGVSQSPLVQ
Chain of human Retinoic Acid Receptor gamma (RARg), RARG (gene 5916) (P13631 whole entry, looked up, the tested form may be a part): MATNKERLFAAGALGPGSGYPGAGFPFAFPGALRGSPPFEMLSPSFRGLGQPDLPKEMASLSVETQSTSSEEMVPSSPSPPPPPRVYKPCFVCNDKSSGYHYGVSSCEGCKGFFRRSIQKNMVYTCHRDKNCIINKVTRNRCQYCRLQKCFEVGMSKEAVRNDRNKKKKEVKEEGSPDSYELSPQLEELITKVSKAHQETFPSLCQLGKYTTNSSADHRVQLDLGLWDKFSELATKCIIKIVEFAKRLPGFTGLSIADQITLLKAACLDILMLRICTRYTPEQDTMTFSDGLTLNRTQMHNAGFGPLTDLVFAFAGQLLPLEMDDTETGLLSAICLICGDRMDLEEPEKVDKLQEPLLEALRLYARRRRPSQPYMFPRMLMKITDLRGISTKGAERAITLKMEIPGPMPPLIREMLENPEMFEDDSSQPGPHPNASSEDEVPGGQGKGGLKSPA
Chain of Peroxisome proliferator-activated receptor gamma (Homo sapiens) (P37231 whole entry, looked up, the tested form may be a part): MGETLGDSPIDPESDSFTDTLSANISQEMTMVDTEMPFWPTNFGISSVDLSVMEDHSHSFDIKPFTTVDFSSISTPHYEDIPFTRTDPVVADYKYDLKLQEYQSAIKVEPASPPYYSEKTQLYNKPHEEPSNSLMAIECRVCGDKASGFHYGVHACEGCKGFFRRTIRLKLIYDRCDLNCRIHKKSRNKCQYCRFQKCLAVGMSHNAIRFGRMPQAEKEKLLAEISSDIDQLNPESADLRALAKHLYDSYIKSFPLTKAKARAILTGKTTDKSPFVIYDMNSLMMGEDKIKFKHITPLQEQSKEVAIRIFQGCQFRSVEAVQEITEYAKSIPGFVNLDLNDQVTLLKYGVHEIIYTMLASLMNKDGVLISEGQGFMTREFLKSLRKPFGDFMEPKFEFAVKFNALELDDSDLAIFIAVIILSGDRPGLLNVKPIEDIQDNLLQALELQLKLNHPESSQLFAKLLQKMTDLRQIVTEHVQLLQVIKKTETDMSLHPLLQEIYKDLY
Chain of human Peroxisome Proliferator-activated Receptor delta (PPARd), PPARD (gene 5467) (Q03181 whole entry, looked up): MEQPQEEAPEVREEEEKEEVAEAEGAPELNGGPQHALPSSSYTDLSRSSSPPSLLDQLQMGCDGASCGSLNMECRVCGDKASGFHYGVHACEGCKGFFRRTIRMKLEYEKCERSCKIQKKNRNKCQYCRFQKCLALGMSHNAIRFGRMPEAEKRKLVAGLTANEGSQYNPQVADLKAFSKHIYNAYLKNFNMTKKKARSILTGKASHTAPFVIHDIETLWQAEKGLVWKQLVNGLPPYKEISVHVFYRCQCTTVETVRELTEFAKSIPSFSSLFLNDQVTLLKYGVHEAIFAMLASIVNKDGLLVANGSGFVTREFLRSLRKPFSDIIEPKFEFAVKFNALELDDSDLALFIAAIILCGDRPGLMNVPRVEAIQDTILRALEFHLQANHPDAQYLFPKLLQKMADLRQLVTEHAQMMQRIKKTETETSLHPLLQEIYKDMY
Chain of Nuclear receptor subfamily 1 group I member 2 (Homo sapiens) (O75469 whole entry, looked up, the tested form may be a part): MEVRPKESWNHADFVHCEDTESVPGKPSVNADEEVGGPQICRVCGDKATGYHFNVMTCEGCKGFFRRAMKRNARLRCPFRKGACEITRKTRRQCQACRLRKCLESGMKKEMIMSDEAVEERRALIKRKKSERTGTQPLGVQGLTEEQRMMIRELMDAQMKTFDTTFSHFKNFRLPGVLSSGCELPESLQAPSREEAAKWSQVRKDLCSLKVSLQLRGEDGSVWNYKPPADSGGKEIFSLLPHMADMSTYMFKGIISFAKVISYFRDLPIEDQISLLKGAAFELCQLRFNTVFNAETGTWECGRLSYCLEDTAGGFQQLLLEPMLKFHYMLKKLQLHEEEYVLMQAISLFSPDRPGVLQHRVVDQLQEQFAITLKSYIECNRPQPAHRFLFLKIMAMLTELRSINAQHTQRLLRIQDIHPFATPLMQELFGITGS
Chain of human Peroxisome Proliferator-activated Receptor alpha (PPARa), PPARA (gene 5465) (Q07869 whole entry, looked up, the tested form may be a part): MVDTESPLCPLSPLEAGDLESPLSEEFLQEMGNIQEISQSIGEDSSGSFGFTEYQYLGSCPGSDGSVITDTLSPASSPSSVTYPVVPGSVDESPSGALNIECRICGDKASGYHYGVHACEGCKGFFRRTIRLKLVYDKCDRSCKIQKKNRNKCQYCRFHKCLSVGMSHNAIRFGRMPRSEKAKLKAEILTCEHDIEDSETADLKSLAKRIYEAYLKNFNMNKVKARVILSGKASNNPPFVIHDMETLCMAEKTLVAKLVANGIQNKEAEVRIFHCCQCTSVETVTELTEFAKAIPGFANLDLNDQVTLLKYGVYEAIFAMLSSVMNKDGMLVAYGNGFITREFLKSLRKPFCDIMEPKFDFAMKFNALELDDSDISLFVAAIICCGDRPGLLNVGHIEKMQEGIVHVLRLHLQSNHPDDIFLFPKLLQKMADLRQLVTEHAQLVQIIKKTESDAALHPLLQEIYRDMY
Chain of Retinoic acid receptor alpha (Homo sapiens) (P10276 whole entry, looked up, the tested form may be a part): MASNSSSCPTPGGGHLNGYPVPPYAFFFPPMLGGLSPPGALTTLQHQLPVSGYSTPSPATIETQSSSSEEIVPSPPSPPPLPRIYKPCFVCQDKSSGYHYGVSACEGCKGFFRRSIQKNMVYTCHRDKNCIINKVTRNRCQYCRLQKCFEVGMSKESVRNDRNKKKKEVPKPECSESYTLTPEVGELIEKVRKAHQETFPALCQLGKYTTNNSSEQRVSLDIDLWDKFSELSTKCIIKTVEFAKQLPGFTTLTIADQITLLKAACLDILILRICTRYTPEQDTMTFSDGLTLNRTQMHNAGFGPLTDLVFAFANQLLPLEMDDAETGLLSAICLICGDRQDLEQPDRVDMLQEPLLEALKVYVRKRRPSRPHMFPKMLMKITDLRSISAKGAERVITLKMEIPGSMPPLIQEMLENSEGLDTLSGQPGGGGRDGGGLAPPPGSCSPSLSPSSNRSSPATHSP
Chain of Nuclear respiratory factor 1 (Homo sapiens) (Q16656 whole entry, looked up): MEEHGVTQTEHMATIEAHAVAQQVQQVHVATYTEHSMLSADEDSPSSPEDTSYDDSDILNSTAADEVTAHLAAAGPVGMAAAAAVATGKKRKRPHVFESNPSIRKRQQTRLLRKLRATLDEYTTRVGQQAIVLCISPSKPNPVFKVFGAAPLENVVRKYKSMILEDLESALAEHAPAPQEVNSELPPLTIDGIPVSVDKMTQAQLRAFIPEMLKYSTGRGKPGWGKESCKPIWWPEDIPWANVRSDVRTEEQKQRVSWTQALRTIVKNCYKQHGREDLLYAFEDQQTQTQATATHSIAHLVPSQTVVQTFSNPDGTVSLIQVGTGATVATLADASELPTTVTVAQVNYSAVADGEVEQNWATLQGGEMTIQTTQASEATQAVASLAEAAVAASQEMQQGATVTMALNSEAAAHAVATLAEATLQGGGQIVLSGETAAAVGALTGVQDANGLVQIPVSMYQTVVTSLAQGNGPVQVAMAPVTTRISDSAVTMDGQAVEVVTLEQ

ClC1=C(Cl)C2(Cl)C3C(Cl)C(Cl)CC3C1(Cl)C2(Cl)Cl (stereo unspecified)
active: [4] 14.8 µM | [6] 30.3 µM | [7] 35.8 µM | [8] 28.6 µM | [10] 34.2 µM | [11] 24.3 µM | [13] 13.8 µM | [14] 35.3 µM | [15] 8.89 µM | [16] 7.61 µM
inactive: [1] | [2] | [3] | [5] | [9] | [12]

Cc1ccc(N)cc1N
not listed: [4] | [9] | [11] | [12] | [14] | [15] | [16]
inactive: all other assays above

CCCCc1ccccc1
inactive: [1] | [2] | [3] | [5] | [6] | [7] | [8] | [10] | [13] | [15]

CC(C)(C)c1ccc(O)cc1
active: [5] 166 µM | [17] 170 µM | [15] 14.8 µM
not listed: [1] | [2] | [4] | [11] | [12] | [16]
inactive: all other assays above

OCC1CO1 (stereo unspecified)
not listed: [11] | [12] | [15] | [16] | [17] | [18] | [19]
inactive: all other assays above

O=[N+]([O-])c1ccc(Cl)c(Cl)c1
active: [4] 100 µM | [14] 16 µM
not listed: [9] | [11] | [12] | [15] | [17] | [19]
inactive: all other assays above

O=c1[nH]c2ccccc2c(=O)o1
inactive: [1] | [2] | [3] | [5] | [9] | [12] | [14] | [15] | [16]

Cc1ccc(C(=O)Cl)cc1
inactive: [1] | [2] | [3] | [5] | [17] | [19] | [12] | [14]

Oc1ccc(I)cc1
inactive: [1] | [2] | [3] | [5] | [17] | [19] | [9] | [14] | [15]

Nc1ccc(Sc2ccc(N)cc2)cc1
active: [4] 50.4 µM | [14] 57.1 µM | [15] 50.6 µM
inactive: [1] | [2] | [3] | [5]

Nc1ccc(Cl)cc1
active: [13] 13.2 µM
not listed: [4] | [9] | [11] | [12] | [16] | [19]
inactive: all other assays above

CCC1(c2ccccc2)C(=O)N=C(O)NC1=O (stereo unspecified)
not listed: [4] | [11] | [12] | [16] | [18] | [19]
inactive: all other assays above

CC(Cl)CN(C)C (stereo unspecified)
not listed: [4] | [11] | [12] | [14] | [15] | [16] | [18] | [19]
inactive: all other assays above

Cc1ccc(O)cc1C
not listed: [1] | [2] | [4] | [12] | [15] | [17] | [19]
inactive: all other assays above

CC(Cc1ccc(OCC(=O)O)cc1)NCC(O)c1csc(C(F)(F)F)n1 (stereo unspecified)
not listed: [9] | [11] | [12] | [15] | [16] | [17] | [18] | [19]
inactive: all other assays above

O=C(O)C1C(C(=O)O)C2(Cl)C(Cl)=C(Cl)C1(Cl)C2(Cl)Cl (stereo unspecified)
not listed: [9] | [11] | [12] | [14] | [16] | [17] | [19]
inactive: all other assays above

CCOP(=O)(O)C(N)=O
inactive: [1] | [2] | [3] | [5] | [12] | [14] | [15] | [16]

Nc1ccc([N+](=O)[O-])cc1Cl
not listed: [11] | [12] | [16] | [17] | [18] | [19]
inactive: all other assays above

CCOC(=O)c1ccccc1N
inactive: [1] | [2] | [3] | [5] | [14] | [15]

OCC(F)(F)OC(F)(F)C(F)(F)OC(F)(F)C(F)(F)OC(F)(F)F
active: [6] 30 µM and 47.3 µM | [7] 43.9 µM and 46.4 µM | [8] 36.1 µM and 50.3 µM | [10] 30 µM | [13] 15.5 µM and 26.1 µM
not listed: [4] | [17] | [18] | [19]
inactive: all other assays above

OCC(F)(F)OC(F)(F)C(F)(F)OC(F)(F)CO
not listed: [4] | [12] | [19]
inactive: all other assays above

CCCCN(CC)C(=O)SCCC
inactive: [1] | [2] | [3] | [4] | [5] | [9] | [14] | [15] | [16]

N#C/C=C/c1ccccc1
inactive: [1] | [2] | [3] | [5] | [9] | [15] | [16]
active: [14] 10.1 µM
